Experimental data reported in PubChem BioAssay (NCATS).
Results filed as inconclusive are left out. A number with no mark means an inactive call. Activity calls are given as the source filed them. The call rests on the fitted dose curve; in most records, active means well fitted cell-killing curve with a large enough effect; inconclusive means small, poorly fitted or top-dose-only effect; inactive means flat fitted curve, though single readings scatter.

Assay: Quantitative highthroughput screen to assess conditional lethalithy of NOMO1 cells grown in RPMI1640 with untreated serum (RPMI+s) (AID 1963876); further: nearly all actives have a fitted effect of over 35% in size
Conditions: NOMO1 AML cells in RPMI+serum, CellTiter-Glo viability, 48 h; series mostly up to 45.8 µM; viability: at the top concentration
Text: Assay Provider: Jason Cantor Ph.D.
Department of Biochemistry
University of Wisconsin-Madison, Madison, WI, USA
Chemical screening studies have identified drug sensitivities across hundreds of cancer cell lines but most putative therapeutics fail to translate. Discovery and development of drug candidates in models that more accurately reflect nutrient levels in human blood is a major challenge. Here we performed high-throughput screens in conventional versus Human Plasma-Like Medium (HPLM) to identify compounds that were "missed" when screening using the artificial culture condition. Sets of conditional anticancer compounds spanned phases of clinical development and included non-oncology drugs were assessed. […] We also traced conditional phenotypes for several chemotherapeutics to availability of HPLM-specific metabolites and confirmed others for compounds whose reported targets are encoded by nonessential genes. Our findings establish generalizable strategies for exploiting conditional lethality in HPLM to reveal therapeutic candidates and mechanisms of action in cancer cells.
Described herein are the results of each viability screens against three cell lines: NOMO1 (an acute myeloid leukemia cell line); P12-Ichikawa (a T-cell acute lymphoblastic leukemia); and SEM (a B-cell ALL). Each assay was screened using 3 different cell culture media: homemade human plasma-Like medium with 10% dialyzed fetal bovine serum (HPLM+ds); RPMI1640 with 10% untreated FBS and 5mM glucose (RPMI+s); and RPMI1640 with 10% dialyzed fetal bovine serum and 5 mM glucose (RPMI+ds).
PROTOCOL TABLE (as described by Inglese J, Shamu CE and Guy RK. 2007)
SEQUENCE No. (e.g., 1, 2, 3, etc.); […] (e.g., Cells, Incubation, Reagent, etc.); VALUE and DESCRIPTION.
1; Cells; 5 uL; white, solid bottom 1536-well Greiner assay plate.
2; Compounds; 23 nL; Kalypsis pin tool (Wako USA) equipped with a 1536-well pin head to transfer to the assay plates.
3; Incubation; 48 hours; 37C incubation.
4; Reagent; 3 uL; CellTiter Glo (Promega).
5; Incubation; 5 min, room temperature
6; Detection; Luminescence, Viewlux PerkinElmer.
NOTES (numbers refer to Sequence numbers above)
1. Briefly, 5 ul of cell reagent was dispensed using a Multidrop Combi Dispenser. The NOMO1 and SEM cells were plated at 500 cells/well and the P12-Ichikawa line at 1000 cells/well.
2. After seeding the cells, 23 nL of MIPE 4.1 library compounds (in DMSO) were added to each plate using a Kalypsys 1536 Pintool dispenser. Bortezomib at final concentration of […] and DMSO were added to each plate as positive and negative controls respectively. For each screen, MIPE 4.1 compounds were added over an eleven-point concentration range […] in 3-fold dilutions.
3. Each plate was covered with a stainless steel gasketed lid to prevent evaporation and incubated for 48 hour at 37C, 95% relative humidity, and 5% CO2.
4-5. Three microliter CellTilter-GloTM luminescent substrate mix (Promega) reagent was added to the assay plate and incubated at room temperature for 5 min.
6. The luminescence signal was measured using a ViewLux (PerkinElmer) multiplate reader with a 2 second exposure time per plate. Data for each compound were normalized as percent viability such that measurements for DMSO and the empty well controls in each plate were defined as 100% and 0%, respectively.
Potency means the concentration at half of the fitted maximal effect.

SMILES	viability	Potency
CC(C)NCC(O)c1ccc(NS(C)(=O)=O)cc1 (stereo not given)	109%	
C[Se]CCC(N)C(=O)O (stereo not given)	98.2% [at 92.2 µM]	
COc1cc2ncnc(Nc3ccc(F)c(Cl)c3)c2cc1NC(=O)C=CCN1CCCCC1	87.2%	
CC(C)(O)c1cc2nc(-c3cnc(N)nc3)nc(N3CCOCC3)c2s1		1.87 µM (active)
COc1cc2c(cc1OC)CN(CCc1ccc(NC(=O)c3cc(OC)c(OC)cc3NC(=O)c3cnc4ccccc4c3)cc1)CC2	96.5%	
COc1nc(-c2ccc3c(c2)OCO3)n(-c2ccc(NC(=O)CSc3ccccc3)cc2)n1		23.5 µM (active)
Oc1ccc(-c2nc(-c3ccc(F)cc3)c(-c3ccncc3)[nH]2)cc1		10.5 µM (active)
O=C(OC1C[C@H]2CC[C@@H](C1)[N+]21CCCC1)C(O)(c1ccccc1)c1ccccc1 (stereo not given in full)	90.9%	
O=c1oc2cc(O)ccc2s1	99.6%	
C=CC(=O)Nc1cc2c(Nc3ccc(F)c(Cl)c3)ncnc2cc1OCCCN1CCOCC1	87.8%	
COc1cc2ncnc(Nc3cccc(Br)c3)c2cc1OC	110%	
CC(C(C)N1CC(=O)NC(=O)C1)N1CC(=O)NC(=O)C1 (stereo not given)	96.6%	
CN[C@H]1CCc2cc(OC)c(OC)c(OC)c2-c2ccc(OC)c(=O)cc21		0.0093 µM (active)
CC(=O)NC[C@H]1CN(c2ccc(N3CCOCC3)c(F)c2)C(=O)O1	94.8%	
CC1=C(C(=O)O)N2C(=O)[C@@H](NC(=O)C(N)c3ccccc3)[C@H]2SC1 (stereo not given in full)	97.4%	
Cc1nn(C)c2c1C(c1ccc(C(F)(F)F)cc1)C(C#N)=C(N)O2 (stereo not given)	88.6%	
C[N+](C)(C)CC(=O)O	97%	
CC(=O)N(O)CCCCCNC(=O)CCC(=O)N(O)CCCCCNC(=O)CCC(=O)N(O)CCCCCN		0.0186 µM (active)
O=c1c(O)c(-c2cc(O)c(O)c(O)c2)oc2cc(O)cc(O)c12	94.5%	
COC(=O)Nc1nc2ccc(C(=O)c3ccccc3)cc2[nH]1		3.32 µM (active)

SMILES	viability	Potency
N#CC(=Cc1ccc(O)c(O)c1)C(=O)NCc1ccccc1	101%	
CCOC(=O)N1CCN([N+]([O-])=NOc2ccc([N+](=O)[O-])cc2C#N)CC1		3.32 µM (active)
COc1ccc(C2CNC(=O)C2)cc1OC1CCCC1 (stereo not given)	112%	
CC[C@H]1CN2CCc3cc(OC)c(OC)cc3[C@H]2C[C@@H]1C[C@@H]1NCCc2cc(OC)c(OC)cc21		0.469 µM (active)
O=c1cc(-c2cccc3c2Sc2ccccc2S3)oc(N2CCOCC2)c1	100%	
O=C(C=Cc1c(C(=O)O)[nH]c2cc(Cl)cc(Cl)c12)Nc1ccccc1	94.7%	
OCc1ccc(-c2ccc(-c3ccc(CO)s3)o2)s1	101%	
C[C@@H]1CN(CC(=O)N2CC(C)(C)c3ncc(Cc4ccc(F)cc4)cc32)[C@@H](CN2CCOC[C@H]2C)CN1	79.4%	
Cc1ccc([N+](=O)[O-])cc1S(=O)(=O)N(C)N=Cc1cnc2ccc(Br)cn12		0.0935 µM (active)
CCc1ccc(C=C2SC(=S)NC2=O)cc1	90.4%	
Nc1nc(Nc2ccc(S(N)(=O)=O)cc2)nn1C(=O)c1c(F)cccc1F		16.6 µM (active)
CC(C)(C)c1[nH]cnc1C=c1[nH]c(=O)c(=Cc2ccccc2)[nH]c1=O		0.0068 µM (active)
Oc1cc2c(cc1O)C1c3ccc(O)c(O)c3OCC1(O)C2 (stereo not given)	94.8%	
Cc1[nH]c2ccccc2c1CCNCc1ccc(C=CC(=O)NO)cc1		0.743 µM (active)
O=C(C=CC#Cc1cccc(NS(=O)(=O)c2ccccc2)c1)NO		3.72 µM (active)
CC(C)[C@H](C(=O)Nc1ccc(C(=O)NO)cc1)c1ccccc1		3.32 µM (active)
OC[C@H]1O[C@@H](OCCc2ccc(O)cc2)[C@H](O)[C@@H](O)[C@H]1O	101%	
COc1ccc2c(c1)c(CC(=O)O)c(C)n2C(=O)c1ccc(Cl)cc1	95.9%	
COc1ccc([C@@H]2CNC(=O)C2)cc1OC1CCCC1	102%	
O=[N+]([O-])c1ccc(Nc2ccccc2-c2ccccc2)c2nonc12	104%	
